Molecules are shown by their SMILES.

The experiment deals with Hexose transporter 1 (Plasmodium falciparum) (UniProt O97467). As to the kind of experiment: ST_JUDE_LEISH: Cytotoxicity at 2uM final concentration against transgenic Leishmania Mexicana promastigotes LmPfHT that are glucose transport deficient and complemented with the Plasmodium falciparum hexose transporter. Activity is measured by DNA content using SYBR green in vitro. It counts as functional.
Broadly, the inhibition is the change of the read-out against control, counted positive when it falls. Consider `Cc1cccn2c(=O)c3cc(C(=O)NC(C)c4ccccc4)c(=N)n(CCc4ccccc4)c3nc12` (stereo not given), for which the inhibition was 16.8%.
To `CN1CCN(CCCSc2ccc3c(c2)ncn3-c2cc(OCc3ccccc3C(F)(F)F)c(C(N)=O)s2)CC1` belongs 11.1%; to `COc1ccc(-c2cccc(NC(=O)c3ccc(Cl)cc3)c2)cc1CNC(C)C`, 2.1%.
To `CNCCNCc1ccc(-c2ccc(-c3nc4cc(F)ccc4[nH]3)s2)cc1` belongs 7.79%; to `COc1ccc(-c2cnc3ccc(N4CCCC4)nn23)cc1OC`, 0.65%.
To `O=C(Nc1ccc(Oc2ccccc2)cc1)N(CCN1CCCC1)Cc1ccc(-c2ccc(CN3CCNCC3)cc2)cc1` belongs 1.54%.
`CC(C)NCc1ccc(-c2ccc(NC(=O)c3ccc(Cl)cc3)cc2)cc1`: the inhibition was determined as 16.2%.
`Cc1cc2nc(-c3ccc(C(=O)NCc4cccc(C(F)(F)F)c4)cc3)[nH]c2cc1C`: the inhibition is -2.94%.
To `O=C(NCCc1cccc(Cl)c1Cl)c1cnc(N2CCN(c3ccncc3)CC2)c(Cl)c1` belongs 81.6%; to `Clc1cc(Br)ccc1-c1ccc(CNCC2CCNCC2)o1`, -0.1%.
To `Oc1c(Cl)cc(-c2ccccc2)cc1CNC1CCCCC1` belongs 1.84%; to `COc1ccc(/N=[N+](\[O-])c2ccccc2/[N+]([O-])=N/c2ccc(OC)cc2)cc1`, 1.73%; to `CC(C)(C)c1ccc(NC(=O)c2ccc(CN3CCCN(CC4CCCCC4)CC3)cc2)cc1`, 1.6%.
To `COc1cccc(-c2csc(C(=O)NCC3CCN(Cc4ccc(C(C)C)cc4)C3)c2)c1` (stereo not given) belongs -1.41%; to `Nc1ccc(-c2cnc3[nH]cc(-c4ccc(C(=O)O)cc4)c3c2)cn1`, 0.34%.
As for `CCC(NC(=O)c1ccccc1NC(=O)c1ccc(C)cc1)C(=O)OC` (stereo not given), the inhibition came to 0.91%.
As to `Cc1cnc(N2CCN(CC3CCN(C)CC3)CC2)nc1Oc1ccc(-n2ccnc2)cc1`, the inhibition was determined as 3.96%.
To `CC(C)(C)c1ccc(CN2CCC(CNC(=O)c3cc(-c4ccccc4C(F)(F)F)cs3)C2)cc1` (stereo not given) belongs 3.76%; to `CCN1C(=O)N(CCC(C)C)C2(CCN(Cc3ccc(OC)cc3O)CC2)C1=O`, 3.01%; to `Cc1ccccc1C1CCN(C2CCC(NC(=O)C3=Cc4ccccc4OC3)CC2)CC1` (stereo not given), 4.94%.
For `CC1(C)N=C(N)N=C(N)N1OCc1cc(Cl)c(CON2C(N)=NC(N)=NC2(C)C)cc1Cl`, the inhibition was found to be 1%.
For the molecule `Cc1nc(-c2ccncc2)sc1C(=O)Nc1ccc(Cl)cc1C(=O)Nc1ccc(Cl)cc1`, the inhibition is 3.01%.
To `CCN(CC)CCN(Cc1ccc(-c2ccc(Cl)cc2)cc1)C(=O)Cn1c(CCc2cccc(F)c2F)nc(=O)c2ccccc21` belongs -2.71%.
To `COc1ccc2nccc([C@@H](O)CN3CCC(NC(=O)Cc4cccc5c(Br)cccc45)CC3)c2c1` belongs 9.54%.
To `Cc1cc(N(C)CCCN(C)C)nc(Nc2ccc(Br)cc2)n1` belongs 2.58%; to `O=C(Nc1ccc2c(c1)CCN2C1CCN(Cc2ccc(C(F)(F)F)cc2F)C1)c1ccco1` (stereo not given), 0.47%; to `c1cc2[nH]c(CCCc3nc4cc(C5=N[C@H]6CCCC[C@H]6N5)ccc4[nH]3)nc2cc1C1=N[C@@H]2CCCC[C@@H]2N1`, 1.75%.
Regarding `CN(C)CC(=O)Nc1ccc(Nc2nccc(NCC(O)c3ccccc3)n2)cc1` (stereo not given), the inhibition was found to be 2.79%.
To `C=CCOc1ccc2ccccc2c1CNCCCCCCNCc1c(OCC=C)ccc2ccccc12` belongs 5.37%; to `FC(F)(F)c1cccc(CNC2CCN(CC3CCCCC3)CC2)c1`, 4.53%; to `COc1cccc(CCNCCCCCCNCCc2ccc(Cl)cc2)c1`, 2.74%.
To `O=C(NCCCN1CCC(N2CCCCC2)CC1)C1=Cc2cc(Br)ccc2OC1` belongs 2.63%.
With `CC(C)(C)c1ccc(CNCCOc2ccc(Nc3nnc(-c4ccc(-c5ncc[nH]5)cc4)o3)c3ccccc23)cc1`, the inhibition amounted to 2.75%.
To `CCOc1c(Br)cc(Br)cc1CNCCCCNc1nc2ccccc2[nH]1` belongs 2.4%; to `FC(F)(F)c1cccc(N=C(S)NN=Cc2ccccn2)c1`, 4.7%; to `Cc1cc(CN2CCC(C(=O)Nc3ccc(-c4nc5ccccc5[nH]4)cc3)CC2)oc1C`, 16%.
To `O=C(/C=C/c1ccc(Cl)c(Cl)c1)NCCCCCN1CCC(NC(=O)Nc2ccc(Cl)cc2F)CC1` belongs 1.84%.
To `Cc1cccc(CNc2nc(C)cc(N[C@@H](CC(C)C)C(=O)NCc3cccc(F)c3)n2)c1` belongs 3.4%; to `N=C(N)NN=Cc1ccccc1OCc1ccccc1Cl`, 2.44%.
`c1ccc2c(c1)CN(Cc1cc3ccccc3[nH]1)CC1(CCN(Cc3c[nH]c4cnccc34)CC1)O2`: the inhibition was -0.02%.

Source of the values: ChEMBL document CHEMBL3433997, “St. Jude Leishmania screening dataset” (2016).
